# Measurements: PubChem BioAssay (NCI)
# The panel holds about 83,000 compounds, 20% with a hit somewhere; the sample as a whole holds those more often.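 48-hour exposure, single concentration, 96-well plates; percent growth endpoint where 0 means no net growth. Active: below 10.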 Values without a mark were called inactive. Active and inactive are the calls of the source.
# Assays:
# Assay in all cases: NCI-60 one-dose screen, 48 h (100 = growth as untreated, 0 = no growth, -100 = all killed)
# Conditions in all cases: 10 µM
# [1] = system: HCT-15 colon
# [2] = system: HT29 colon
# [3] = system: SNB-75 CNS
# [4] = system: SNB-19 CNS
# [5] = system: U251 CNS
# [6] = system: PC-3 prostate
# [7] = system: SK-MEL-5 melanoma
# [8] = system: UACC-62 melanoma
# [9] = system: LOX IMVI melanoma
# [10] = system: SK-MEL-28 melanoma
# [11] = system: SK-MEL-2 melanoma
# [12] = system: SN12C renal
# [13] = system: UO-31 renal
# [14] = system: TK-10 renal
# [15] = system: ACHN renal
# [16] = system: CAKI-1 renal
# [17] = system: A498 renal
# [18] = system: MOLT-4 leukemia
# [19] = system: CCRF-CEM leukemia
# [20] = system: EKVX NSCLC
SMILES,growth [1],growth [2],growth [3],growth [4],growth [5],growth [6],growth [7],growth [8],growth [9],growth [10],growth [11],growth [12],growth [13],growth [14],growth [15],growth [16],growth [17],growth [18],growth [19],growth [20]
O=C(Nc1cccc(Cl)c1)Nc1cc2ncncc2cc1OCc1cccc(F)c1,0.775% (active),0.74% (active),21.1%,22.9%,6.99% (active),9.57% (active),-88.5% (active),-18.4% (active),21.4%,20.9%,-24.3% (active),21.7%,9.37% (active),-3.16% (active),3.47% (active),14.6%,-9.36% (active),4.84% (active),,
CN1/C(=C\C(I)C(I)C2=[N+](C)c3ccccc3C2(C)C)C(C)(C)c2ccccc21 (configuration not stated),13.8%,4.84% (active),14.5%,18.9%,7.67% (active),5.52% (active),-97.4% (active),19.4%,12%,28.5%,-13% (active),,-1.6% (active),18.7%,4.88% (active),21.5%,-2.55% (active),-12.5% (active),12.1%,
COCCOC(=O)NC(=O)Nc1ccc(C(=O)c2ccc(Cl)cc2)cc1,20.9%,11.9%,6.4% (active),41.3%,37.8%,32.1%,5.54% (active),25.8%,37.2%,,27.6%,,40.3%,53.2%,42.7%,32.8%,19.3%,32.7%,18.5%,31.4%
COc1ccc(/C=C(\c2cc(OC)c(OC)c(OC)c2)c2nnc(-c3cccs3)o2)cc1,103%,90.7%,-10.5% (active),52.3%,55.7%,81.7%,64.6%,78.1%,92.8%,,81.9%,84.6%,89.3%,75.5%,75.3%,66.3%,71.4%,87.6%,,78.6%
c1ccc(OCCC[P+](c2ccccc2)(c2ccccc2)c2ccccc2)cc1,84.7%,4.29% (active),-5.17% (active),12.7%,8.33% (active),-0.485% (active),-69.2% (active),14.6%,2.53% (active),,-11.5% (active),10.4%,63.8%,18.1%,66%,76.6%,12.1%,0.0403% (active),1.67% (active),
CCOC(=O)/C(C#N)=C(/C)C1CC1,98.6%,112%,87.7%,110%,100%,97.3%,99.6%,107%,106%,,111%,107%,88.3%,116%,105%,104%,94.1%,114%,103%,
COc1cc(Cl)cc(-c2nn(-c3cccc(NC(=O)Nc4cccc(C(F)(F)F)c4)c3)cc2-c2ccncc2)c1,7.83% (active),5.75% (active),12.5%,16.1%,4.59% (active),-9.92% (active),5.3% (active),-11.5% (active),4.64% (active),,-36.7% (active),13.9%,-4.59% (active),23.4%,5.44% (active),16.1%,-6.74% (active),-9.16% (active),3.34% (active),
CN(C)CCCN1c2ccccc2Sc2ccc(C(F)(F)F)cc21,17.3%,-8.15% (active),-2.79% (active),35.9%,19.5%,23.3%,-95.4% (active),-52.6% (active),-75.3% (active),-64.1% (active),-16.3% (active),,18.7%,25%,,22.4%,62.8%,6.88% (active),16.5%,
C=CCn1c(C)nc2cc(Nc3nc(Nc4ccc5nc(C)n(CC=C)c5c4)c4ccccc4n3)ccc21,-76.2% (active),-69.4% (active),-96.7% (active),-66.1% (active),-90.7% (active),-91.7% (active),-95.2% (active),-83.3% (active),-83.3% (active),,-84.1% (active),-69.6% (active),-94.4% (active),-97.2% (active),-97.4% (active),-86.4% (active),-100% (active),-26.8% (active),-11.3% (active),
COc1cc(/C=C/C(=O)c2cc(-c3ccccc3)ccc2O)cc(OC)c1OC,70%,82.4%,93.1%,93.3%,75.7%,49.4%,51.8%,58.8%,52.6%,,77.2%,76.2%,53.4%,105%,77.3%,61.6%,74.3%,28%,8.52% (active),54%
COc1ccc(/C(CS(=O)(=O)c2ccccc2)=N\O)cc1,99.4%,106%,87%,101%,93.9%,104%,95.8%,95.1%,111%,,113%,96.9%,104%,92.5%,109%,101%,102%,98.4%,96.3%,
COc1ccc(-c2[nH]ncc2/C=C/c2cc(C(F)(F)F)[nH]c(=O)n2)cc1,97%,99.1%,88%,91%,88.5%,98.7%,93.7%,102%,87.4%,,82.9%,96.2%,87.1%,94.8%,92.6%,102%,89.3%,86%,73%,
COc1ccc(Cn2cc3c(c2-c2cc(OC)c(OC)c(OC)c2)CCc2cnoc2-3)cc1N,17.5%,8.78% (active),50.5%,44.6%,23.2%,31.1%,-17.9% (active),50.5%,18.7%,,37.1%,27.6%,40.4%,75.6%,38.8%,6.52% (active),25%,24.6%,23.7%,27.4%
O=C(c1ccc(Cl)cc1)c1no[n+]([O-])c1C(=O)c1ccc(Cl)cc1,95.7%,67.3%,97.9%,115%,104%,92.9%,98.3%,118%,-74.2% (active),,92%,86.4%,-94.9% (active),84.1%,39.7%,-68.6% (active),106%,68.2%,-51.6% (active),
Cc1cc(C(C)(C)CC(C)(C)C)ccc1OCCOCC[N+](C)(C)Cc1ccccc1,94.6%,-81.2% (active),-63.4% (active),-80.8% (active),-86.2% (active),-19.4% (active),-95.8% (active),-91.9% (active),-92.9% (active),,-34.2% (active),,65.4%,-11.6% (active),,89.1%,4.39% (active),-39.6% (active),,-0.736% (active)
CCn1nc(-c2ccccn2)c2cccnc2c1=S,67.2%,51.9%,95.4%,93.9%,74.5%,38.4%,59.3%,81.2%,87.5%,89.4%,88.2%,,77.3%,89.9%,89.4%,86.6%,99.2%,57.5%,31.5%,
